# Screening data (PubChem BioAssay)
# Rows were chosen to be rich in hits. Some 3.9% of all compounds tested hit in one or more screens of this group.
# UBC9 SUMO inh: inhibitors of in vitro SUMOylation cascade, primary screen, biochemical, HTRF, uHTS; 290,000 tested, 0.36% active; HTRF SUMOylation assay, SAE1/SAE2 + UBC9; inhibition, % at 35 µM; in the data active = inhibition above about 50%, passing the limit was not always enough
# Target sequence (P63279 whole entry, looked up): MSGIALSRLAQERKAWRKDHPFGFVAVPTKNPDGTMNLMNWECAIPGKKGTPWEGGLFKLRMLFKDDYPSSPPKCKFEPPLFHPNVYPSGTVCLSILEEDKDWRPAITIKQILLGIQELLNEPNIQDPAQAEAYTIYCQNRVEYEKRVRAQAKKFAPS
# H9c2 protect: cardioprotection against H2O2-induced cell death, primary screen, uHTS, H9c2 cells, ATPLite luminescence; H9c2 cardiomyocytes, H2O2 injury protection, 2 h; protection from H2O2 cell death, % at 20 µM; 360,000 tested, 0.63% active;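 active = compounds giving at least 50% protection of heart cells from peroxide-induced death in the single-dose screen, raw or plate-pattern-corrected value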
# ALR H2O2 inh: inhibitors of human ALR sulfhydryl oxidase, primary screen, biochemical, H2O2 detection, HRP-luminol luminescence, single point; purified ALR, DTT oxidation; 290,000 tested, 3.8% active; inhibition, % (test concentration not listed); AID 485317, 2010; FAD-linked sulfhydryl oxidase ALR (Homo sapiens), P55789;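 active = mean replicate inhibition above about 79%, with every replicate also reaching it, limit read from the data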
# Target sequence (P55789 whole entry, looked up): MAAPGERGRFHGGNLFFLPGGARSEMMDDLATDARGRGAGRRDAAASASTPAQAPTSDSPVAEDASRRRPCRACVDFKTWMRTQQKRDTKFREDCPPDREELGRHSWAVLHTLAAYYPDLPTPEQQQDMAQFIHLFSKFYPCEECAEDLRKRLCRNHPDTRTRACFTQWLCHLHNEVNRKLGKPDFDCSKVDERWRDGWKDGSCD
# NTR1 agonist: agonists of human NTR1, primary screen, imaging, U2OS cells, beta-arrestin-GFP, high content; NTR1-U2OS beta-arrestin-GFP spot imaging, agonist mode; 330,000 tested, 0.17% active; Neurotensin receptor type 1 (Homo sapiens), P30989; AID 493036, 2011; activation, % at 20 µM;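 active = activation at or above 40% of the spot to cytoplasm intensity ratio, with at least 20 cells analyzed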
# Numbers stand for hits; 0 = inactive; - = not tested or not shown.
SMILES,UBC9 SUMO inh,H9c2 protect,ALR H2O2 inh,NTR1 agonist
O=C(COC(=O)c1c2c(nc3ccccc13)/C(=C/c1ccco1)CC2)NC1CCCC1,71.0,0,-,-
C=CCN1C=CC=C/C1=C1\SC(=S)N(C)C1=O,0,0,99.2,0
COc1ccccc1/C=N/n1c(N)c(C(=O)NC2CCCCC2)c2nc3ccccc3nc21,0,0,-,-
CCC(CC)C(=O)N(CCc1ccc(OC)cc1)Cc1nc2ccccc2c(=O)[nH]1,0,56.0,0,0
Cc1ccc2[nH]c(C)c(/C=C/c3cc[n+](C)cc3)c2c1,0,0,99.3,0
CNC(=S)NNc1nc(N2CCOCC2)nc(N2CCOCC2)n1,0,0,85,0
Cc1ccccc1C(=O)/C(C#N)=N/Nc1c(C)n(C)n(-c2ccccc2)c1=O,0,64.3,-,-
Cc1ccc(S(=O)(=O)N(CCCN2CCCC2=O)Cc2cc3c(C)ccc(C)c3[nH]c2=O)cc1,0,0,-,0
Cc1cc(N2CCCC2)ccc1NC(=O)CN1C(=O)NC(C)(c2ccccc2)C1=O (stereo not given),0,0,99.0,0
CN1/C(=C\C=Nc2ccc3ccccc3c2)C(C)(C)c2ccccc21,0,0,-,0
Cc1ccc2nc(-c3cccc(Br)c3)cc(C(=O)NC3CC3)c2c1,0,0,0,0
Cc1ccccc1NC(=S)NCC1CCN(C(C)c2ccccc2)C1 (stereo not given),0,0,0,0
Cc1cnc(C)c(Nc2nc(C(N)Cc3ccc(F)cc3)cs2)n1 (stereo not given),-,0,-,-
O=C1c2ccc(Cl)cc2S(=O)(=O)c2cccc(C(=O)N3CCN(c4ncc(Br)cn4)CC3)c21,-,0,0,0
CCCCCC(=O)Nc1nnn(CCC)n1,0,0,0,0
CN(C)c1ccc(C2C3C(=O)N(c4ccc(C(=O)O)cc4)C(=O)C3ON2c2ccccc2)cc1 (stereo not given),0,0,76.0,0
CCN(CC)S(=O)(=O)c1ccc(Cl)c(NC(=O)CCCCl)c1,0,0,-,0
Cc1cccc(/C(N)=N/OC(=O)c2ccc3c(c2)OCO3)c1,0,0,97.2,0
CCN(CCCNC(=O)COc1cc(=O)n(C)c2ccccc12)c1ccccc1,0,0,98,0
CC(NC(=O)Nc1nnc(C(F)(F)F)s1)(C(F)(F)F)C(F)(F)F,0,0,0,0
O=C(CSc1nc2ccccc2c(=O)[nH]1)c1ccc(O)c(O)c1,0,57.7,98.8,0
CC(=O)Nc1ccc(/C(N=Nc2ccccc2)=N/N=C(N)N)cc1,-,0,-,-
Cc1c(N=C/C=C2\N(C)c3ccccc3C2(C)C)c(=O)n(-c2ccccc2)n1C,0,0,93.3,0
COC(=O)/C=C/c1ccc(OC(=O)OC)c(OC(=O)OC)c1,0,61.9,98.0,-
CC(NC(=O)Cn1cnnn1)c1cccc(C(F)(F)F)c1 (stereo not given),0,0,0,0
SMILES,UBC9 SUMO inh,H9c2 protect,ALR H2O2 inh,NTR1 agonist
Nc1c(-c2ccccc2)cnn1-c1cccc([N+](=O)[O-])c1,0,0,87.9,0
CC(N=C1NS(=O)(=O)c2ccccc21)C(=O)NCc1ccc2c(c1)OCO2 (stereo not given),0,0,0,0
CSCCC(NS(=O)(=O)c1ccccc1)C(=O)OCc1cc(=O)oc2cc(O)ccc12 (stereo not given),-,56.3,0,0
C=CCOc1c(CNc2ccc3[nH]c(=O)[nH]c3c2)cccc1OC,0,0,99,0
Cn1c(=O)c2c(ncn2CC(=O)NC2CCCCC2)n(C)c1=O,0,0,0,0
CCS(=O)(=O)Nc1c(C(=O)OC)[nH]c2ccccc12,0,0,0,0
Cc1c(N/N=C(\C#N)C(=O)c2ccccc2)c(=O)n(-c2ccccc2)n1C,0,0,-,-
CCCCC(=O)NC(c1ccc(N(CC)CC)cc1)c1ccc2cccnc2c1O (stereo not given),0,52,0,0
O=C1CCC(C(=O)Nc2ccccc2N2CCOCC2)=NN1,0,0,0,0
O=c1[nH]c2cc3c(cc2cc1CN(CCO)S(=O)(=O)c1ccccc1)OCCO3,0,0,0,0
COc1ccc(-c2cc(=O)oc3c(O)c(O)ccc23)cc1,0,63.4,98.5,0
COc1ccccc1-[n+]1c(C)cc(/C=C2\Sc3ccccc3N2C)cc1C,0,0,98.2,0
CN(C)c1ccc(C(c2nnnn2C(C)(C)C)N2CCN(C(=O)c3ccco3)CC2)cc1 (stereo not given),0,0,90.3,0
O=C(NCCCN1CCOCC1)C1Nc2ccc(OC(F)(F)F)cc2C2C=CCC12 (stereo not given),-,0,0,0
O=c1c2ccccc2nnn1-c1ccc(Br)cc1,0,0,0,0
CN1C(=O)N(c2ccc(Cl)cc2)C(C)(O)CC1(C)C (stereo not given),0,0,0,-
COc1ccc(C(=O)O)nc1C,0,0,0,0
O=C(c1ccc(CS(=O)Cc2ccccc2Cl)o1)N1CCN(c2cccc(Cl)c2)CC1 (stereo not given),0,0,98.8,0
CSc1ccc(-c2cc(=O)c3ccccc3o2)cc1,54,0,0,0
N#C/C(=C\c1cccc([N+](=O)[O-])c1)c1nnc2n1CCCCC2,0,0,0,0
Nc1c(C(=O)NC2CCCC2)c2nc3ccccc3nc2n1/N=C/c1ccco1,0,50,0,0
C=CCNC(=O)/C(C#N)=C\c1cc(Cl)c(OCC)c(OC)c1,0,0,98,0
O=C(Nc1nccs1)c1ccc(-c2cccc([N+](=O)[O-])c2)o1,0,0,0,0
Cc1cc(C)nc(Nc2ccc(N3CCOCC3)cc2)n1,0,0,99,0
CCN(CC)C(=O)c1csc(Nc2ccc(C)cc2)n1,0,0,87.3,0
SMILES,UBC9 SUMO inh,H9c2 protect,ALR H2O2 inh,NTR1 agonist
O=C(CSC1=NNC(c2ccccn2)S1)Nc1cccc(Cl)c1 (stereo not given),0,61,0,0
COc1ccc(CN2CCN(c3ncccn3)CC2)c(OC)c1,0,0,0,0
Cc1ccccc1NCCC(=O)Nc1ccc(F)cc1,0,0,99,0
CC(C)NC(=O)COc1coc(CN2CCN(c3ccccc3)CC2)cc1=O,0,0,0,0
Cc1cc2cc3c(cc2nc1SCC(=O)O)CCC3,0,0,97.5,0
CCC1CCCCN1C(=O)CSc1nnc(-c2cccc(Cl)c2)o1 (stereo not given),0,0,-,0
C=CCn1c(N)c(C(=O)OC(C)(C)C)c2nc3ccccc3nc21,98,0,-,0
CCN(CC(=O)NC(C)C)Cc1nc2sc3c(c2c(=O)[nH]1)CCC3,0,63.8,0,0
COc1ccc2c(c1OC)C(=O)OC2CC(=O)c1ccc(O)c(O)c1 (stereo not given),0,0,99.1,0
COc1ccccc1C(=O)NCCC(=O)N(C)CC(=O)Nc1ccc(N2CCOCC2)cc1,-,0,99,0
Cc1ccc(Oc2c(C(N)=O)cc([N+](=O)[O-])cc2[N+](=O)[O-])cc1,0,0,0,0
Cc1c(NC(=S)/C=C2\N(C)c3ccccc3C2(C)C)c(=O)n(-c2ccccc2)n1C,0,0,95.4,0
O=C(COc1ccccc1)N1CCNC1=O,0,0,0,0
